The values below come from PubChem BioAssay.

Active and inactive are the calls of the source. Unless noted, how the calls were made is not given here.

The subject of assay [1] is Wnt5a (protein binding on small-molecule microarray). In words: small molecules binding Wnt5a protein – biophysical, small-molecule microarray, 635/667 nm fluorescence, primary screen (AID 1142).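 Further: fluorescence read at 667 nm with signal to noise per printed feature.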 The settings on record: 635 nm fluorescence, higher = more signal.
The nature of assay [2]: ATP-based viability of Huh7 replicon cells – cell-based, CellTiter-Glo luminescence, basal, 48 h, cytotoxicity control for HCV replication inhibitor project, primary screen (AID 1143).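 Further: Huh7 hepatoma cells carrying a hepatitis C replication reporter with no stimulus; test concentration not given here.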 The settings on record: higher = more signal, called active from +8 up or from −8 down.
Assay [3] is described as follows: Pseudomonas biofilm growth suppression – PAO1 strain, BacTiter-Glo luminescence, LB-PBS, primary screen (AID 1144). The settings on record: P. aeruginosa PAO1 biofilm, 12 h, higher = more signal.
Assay [4] in a line: basal CRE-LacZ reporter activity in PC12 – cell-based, unstimulated, primary screen (AID 1145). The settings on record: no forskolin, luminescence, 4.5 h, higher = more signal, called active from +8 up or from −8 down.
A short description of assay [5]: forskolin-driven CRE-LacZ activity in PC12 – cell-based, CRE-LacZ reporter, forskolin-stimulated, primary screen (AID 1146).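 Further: PC12 cells with 6xCRE LacZ reporter stimulated by forskolin 10 µM; beta-galactosidase reporter signal reflecting CREB driven transcription.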 The settings on record: luminescence, 4.5 h, higher = more signal, called active from +8 up or from −8 down.
Assay [6] has as its target Streptavidin (Streptomyces avidinii) (UniProt P22629). In words: compounds binding control protein streptavidin – biophysical, small-molecule microarray, 635/667 nm fluorescence, artefact control for SMM compound annotation, primary screen (AID 1147).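 Further: signal reflects streptavidin binding to arrayed compounds as a control protein.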 Conditions: higher = more signal.
The nature of assay [7]: probe aInhba binding on compound microarray – biochemical, small-molecule microarray, 635/667 nm fluorescence, primary screen (AID 1148).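 Further: score merges 667nm spot fluorescence with signal-to-noise for antibody binding to printed compounds.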 The settings on record: higher = more signal.
Assay [8] deals with Torsin-1A (Homo sapiens) (UniProt O14656). Kind of assay: TOR1A wild-type binding on microarray – cell lysate, small-molecule microarray, lysate, 635/667 nm, primary screen (AID 1149). Conditions: COS7 hTOR1A-WT lysate, 635 nm fluorescence, higher = more signal.
The target is the same in assay [9]. In words: torsin A mutant lysate binding on microarrays – cell lysate, small-molecule microarray, COS7 lysate, 635/667 nm fluorescence, primary screen (AID 1150).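 Further: score pools 667 nm emission and signal to noise measuring lysate protein binding.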 The settings on record: COS7 hTOR1A mutant lysate, 635 nm fluorescence, higher = more signal.
In assay [10] the test system is Sonic hedgehog protein (Shh). In words: Sonic hedgehog microarray binding compounds – biochemical, small-molecule microarray, 635/667 nm fluorescence, primary screen (AID 1151).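 Further: Shh protein binding to compounds spotted on small-molecule microarray slides; score combines spot fluorescence intensity with signal-to-noise across triplicate slides.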 The settings on record: 635 nm fluorescence, higher = more signal.

Sequence of Torsin-1A (Homo sapiens) (O14656 whole entry, looked up): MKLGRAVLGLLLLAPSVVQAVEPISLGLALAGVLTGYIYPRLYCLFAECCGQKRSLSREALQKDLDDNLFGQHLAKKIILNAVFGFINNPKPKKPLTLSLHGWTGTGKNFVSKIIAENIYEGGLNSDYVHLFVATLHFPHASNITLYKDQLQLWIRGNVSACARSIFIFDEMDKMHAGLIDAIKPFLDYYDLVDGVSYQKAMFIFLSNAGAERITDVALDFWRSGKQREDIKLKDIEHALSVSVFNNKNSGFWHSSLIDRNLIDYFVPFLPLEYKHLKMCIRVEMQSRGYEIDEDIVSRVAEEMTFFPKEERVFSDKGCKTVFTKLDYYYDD
Sequence of Streptavidin (Streptomyces avidinii) (P22629 whole entry, looked up): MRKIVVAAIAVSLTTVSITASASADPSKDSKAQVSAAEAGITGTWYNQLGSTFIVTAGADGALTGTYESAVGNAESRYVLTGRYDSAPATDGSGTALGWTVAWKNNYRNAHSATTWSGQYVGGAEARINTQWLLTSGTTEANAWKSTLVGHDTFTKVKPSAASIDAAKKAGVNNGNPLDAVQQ

With `CC(C)C(=C=CC[C@H](O)c1ccccc1OCCO)C[C@H](O)COCc1ccccc1`, the composite z-score in assay [1] was -0.042; in assay [6], -0.266; in [7], -0.101; in the assay with Torsin-1A (Homo sapiens) [8] it was -0.0509; with Torsin-1A (Homo sapiens) [9] it was 1.12; in [10], 0.0553. In addition, the z-score is -2.03 (inactive) in assay [2], 0.297 (inactive) in [3], 16 (active) in [4] and -0.0014 (inactive) in [5].
For the compound `COc1ccc([Si](C)(C)[C@H]2[C@H](CC(=O)N3CCC[C@H]3CO)O[C@@]3(C(=O)N(Cc4ccc(N5CCCCC5=O)cc4)c4ccccc43)[C@@H]2C)cc1`, the composite z-score was 0.567 in assay [1]; -0.0147 in assay [6]; 0.426 in [7]; 0.13 in the assay with Torsin-1A (Homo sapiens) [8]; 0.608 in the assay with Torsin-1A (Homo sapiens) [9]; 2.17 in [10]. In addition, the z-score in [2] was -3.13 (inactive); in assay [3], -0.53 (inactive); in [4], -0.258 (inactive); in [5], 0.44 (inactive).
In the case of `C[C@@H]1ON(c2ccccc2)[C@H](c2ccccc2)[C@H]1C(=O)O`, the composite z-score was -0.0071 in assay [1]; 0.0265 in [6]; 0.134 in assay [7]; 0.404 in the assay with Torsin-1A (Homo sapiens) [8]; -0.115 with Torsin-1A (Homo sapiens) [9]; 1.01 in assay [10]. In addition, the z-score in assay [2] was 0.343 (inactive); in [3] it was -0.525 (inactive); in [4] it was 0.308 (inactive); in assay [5], 0.411 (inactive).
For `C[C@]1(C(=O)O)c2ccccc2C(=O)N(Cc2cc(F)cc(C(F)(F)F)c2)[C@H]1c1ccc(CO)cc1`, the composite z-score is -0.0056 in assay [1]; 0.0949 in assay [6]; -0.152 in [7]; -0.0875 with Torsin-1A (Homo sapiens) [8]; 0.154 with Torsin-1A (Homo sapiens) [9]; 0.505 in [10]. Besides, the z-score is -2.56 (inactive) in assay [2], -2.17 (inactive) in assay [3], -0.502 (inactive) in assay [4] and -0.172 (inactive) in [5].
As to `COC(=O)[C@@]1(Cc2ccc(OC)cc2)[C@H]2c3cc(C(=O)N4CCCC4)n(CCn4cc([N+](=O)[O-])nc4C)c3C[C@H]2CN1C(=O)c1ccccc1`, the composite z-score is 1.94 in assay [1]; 2.22 in assay [6]; 1.84 in [7]; -0.236 with Torsin-1A (Homo sapiens) [8]; 1.75 with Torsin-1A (Homo sapiens) [9]; -0.455 in [10]. For the same compound, the z-score was -0.798 (inactive) in assay [2], -0.245 (inactive) in assay [3], 0.779 (inactive) in assay [4] and 0.861 (inactive) in assay [5].
For the compound `COC(=O)[C@@]1(Cc2ccc(F)cc2)[C@H]2c3cc(C(=O)N4CCCC4)n(CCc4ccccn4)c3C[C@H]2CN1C(=O)c1ccccc1`, the composite z-score in assay [1] is -0.0942; in assay [6], 0.478; in [7], 0.0889; in the assay with Torsin-1A (Homo sapiens) [8], -0.226; with Torsin-1A (Homo sapiens) [9], 0.783; in [10], 0.208. Also, the z-score was -0.619 (inactive) in assay [2], -0.237 (inactive) in assay [3], 2.87 (inactive) in [4] and 0.245 (inactive) in assay [5].
For `COc1ccc(C(O)C2C=CC3C(=O)N(C)C(=O)C3N2N(c2ccccc2)c2ccccc2)cc1` (stereo not given), the composite z-score in assay [1] was 0.0865; in [6] it was 1.35; in [7], 0.105; in the assay with Torsin-1A (Homo sapiens) [8] it was 0.153; with Torsin-1A (Homo sapiens) [9], 0.368; in assay [10] it was -0.176. For the same compound, the z-score in assay [2] is 0.522 (inactive); in [3], 0.219 (inactive); in [4] it was 0.629 (inactive); in assay [5] it was 0.517 (inactive).
`C=CCOC(=O)[C@@H]1[C@H]2C(=O)O[C@H](c3ccccc3)[C@H](c3ccccc3)N2[C@H](c2ccc(OCCOC(=O)[C@H]3C[C@H]4C(=O)N[C@@H](CCCCN(C)C)C(=O)N4[C@H]3c3ccc(O)cc3)cc2)[C@@]12C(=O)Nc1ccc(I)cc12`: the composite z-score came out at 0.374 in assay [1]; 0.433 in assay [6]; 0.0895 in assay [7]; 1.18 in the assay with Torsin-1A (Homo sapiens) [8]; 0.9 with Torsin-1A (Homo sapiens) [9]; 1.98 in [10]. Moreover, the z-score in [2] was -1.29 (inactive); in assay [3], -0.852 (inactive); in assay [4] it was -0.118 (inactive); in [5], 2.13 (inactive).
With `CC(C)N1C(=O)C[C@@](C(=O)NCCN2CCOCC2)(c2ccc([N+](=O)[O-])cc2)[C@H]1c1ccc(CO)cc1`, the composite z-score in assay [1] is -0.182; in assay [6], -0.919; in assay [7], -0.154; with Torsin-1A (Homo sapiens) [8], -2.27; in the assay with Torsin-1A (Homo sapiens) [9] it was 1.04; in [10] it was -1.1. In addition, the z-score in [2] was -2.94 (inactive); in assay [3], -1.4 (inactive); in assay [4], -0.295 (inactive); in [5] it was 0.668 (inactive).
With `C[N+](C)(C)CCCC[C@@H]1NC(=O)[C@H]2C[C@@H](C(=O)NCCCCCNC(=O)CS)[C@@H](c3cccc(OCCO)c3)N2C1=O`, the composite z-score is 0.0448 in [1]; 0.474 in assay [6]; -0.176 in [7]; 0.116 with Torsin-1A (Homo sapiens) [8]; 0.653 in the assay with Torsin-1A (Homo sapiens) [9]; 0.602 in assay [10]. The z-score in assay [2] is -0.907 (inactive); in assay [3], 0.236 (inactive); in assay [4], 0.13 (inactive); in [5] it was 0.487 (inactive).
As for `Cc1ccc(S[C@]2(C(=O)NC3CC3)CC(=O)N(C(C)C)[C@@H]2c2ccc(CO)cc2I)cc1`, the composite z-score in assay [1] was -0.385; in assay [6], -0.677; in assay [7] it was -0.394; with Torsin-1A (Homo sapiens) [8] it was 0.778; with Torsin-1A (Homo sapiens) [9], 0.652; in [10] it was 0.677. Further, the z-score in assay [2] is -4.82 (inactive); in [3], -1.21 (inactive); in assay [4], 0.299 (inactive); in assay [5] it was 1.42 (inactive).
On to `O=C1C[C@@](C(=O)NC2CC2)(c2ccc([N+](=O)[O-])cc2)[C@@H](c2ccc(CO)cc2)N1C1CCCCC1`, for which the composite z-score in [1] is 0.755; in assay [6], -0.124; in assay [7], -0.212; with Torsin-1A (Homo sapiens) [8], -0.204; with Torsin-1A (Homo sapiens) [9] it was 0.466; in assay [10], 2.18. Further, the z-score is -5.6 (inactive) in assay [2], -2.4 (inactive) in [3], 0.118 (inactive) in [4] and -0.0595 (inactive) in assay [5].
For `C=CC[C@@]1(C(=O)N(C)C)N=C(c2ccc(OCCCO)cc2)O[C@@H]1c1ccccc1CN=[N+]=[N-]`, the composite z-score in assay [1] was determined as 0.615; in assay [6], 1.35; in assay [7] it was 0.143; with Torsin-1A (Homo sapiens) [8] it was 0.886; with Torsin-1A (Homo sapiens) [9] it was 1.17; in [10], 0.38. The z-score is -2.89 (inactive) in assay [2], 1.1 (inactive) in [3], 0.754 (inactive) in assay [4] and -0.357 (inactive) in [5].
